# DAX1 inh-1 – inhibitors of DAX1 repression of SF-1 activated StAR promoter | HEK293T StAR-luciferase reporter, SF-1/DAX-1 repression relief | inhibition, % at 6.8 µM | 1.1% of 370,000 active;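 active means inhibition above the mean over all tested compounds plus 3 SD, cut at about 3.6% in these data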;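 further: 0% = DAX-1 cells with DMSO and 100% = cells lacking DAX-1 with DMSO; higher inhibition means more luminescence from relief of DAX-1 repression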
# DAX1 inh-2 – inhibits human nuclear receptor DAX1; 0.99% of 340,000 active; P51843; HEK293 Gal4-DAX1 luciferase reporter, luminescence; inhibition, % at 6.75 µM; AID 504766;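 active means inhibition above the mean over all tested compounds plus 3 SD, cut at about 4.2% in these data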;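 further: 0% = DAX1-transfected cells with DMSO and 100% = empty-vector control cells with DMSO; inhibition shows as a rise in luminescence from relieved DAX1 repression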
# Target sequence (P51843 207-470 limits assumed): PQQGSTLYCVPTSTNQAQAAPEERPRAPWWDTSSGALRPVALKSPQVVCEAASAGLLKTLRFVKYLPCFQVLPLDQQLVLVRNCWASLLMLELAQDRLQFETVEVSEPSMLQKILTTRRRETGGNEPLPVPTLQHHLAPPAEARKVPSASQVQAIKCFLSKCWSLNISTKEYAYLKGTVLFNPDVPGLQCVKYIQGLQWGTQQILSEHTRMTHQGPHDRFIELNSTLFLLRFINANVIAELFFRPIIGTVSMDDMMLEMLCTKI
# hgDAF-12 ag – activates the H. glycines DAF-12 receptor ligand-binding domain | activation, % at 6.8 µM | 1.8% of 370,000 active | HEK293 GAL4-hgDAF12 UAS-luciferase reporter, agonist luminescence; normalized to butyrate control;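 active means activation above a cutoff set at the mean of all screened compounds plus 3 SD, cut at about 10% in these data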;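 further: 0% = DMSO wells and 100% = sodium butyrate wells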
# hcDAF12 agonist – activates DAF-12 receptor from parasite H. contortus | HEK293 hcDAF-12 lit1-tk-luc reporter, luminescence; 0% DMSO, 100% Δ7-dafachronic acid | activation, % at 6.8 µM | 1.4% of 370,000 active | AID 652067;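 active means activation above the mean of all tested compounds plus 3 SD, cut at about 5.5% in these data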;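 further: 100% = response to 3 µM Δ7-dafachronic acid high control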
# ssDAF12 agonist – S. stercoralis DAF-12 activation, primary screen. HEK293 ssDAF-12/GRIP1 lit1-tk-luc reporter, luminescence; % of 3 µM dafachronic acid response. activation, % at 6.8 µM. 1% of 370,000 active. AID 652126;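 active means activation above the mean over all tested compounds plus 3 SD, cut at about 0.9% in these data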;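 further: 0% = DMSO-only wells and 100% = 3 µM delta7-dafachronic acid wells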
# DAX1 inh confirm – NR0B1 (human) inhibition, confirmation; HEK293T StAR-promoter luciferase reporter, SF-1/DAX-1 repression; 87% of 2,400 active; inhibition, % at 6.8 µM; shares compounds with DAX1 inh-1; AID 652134;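 active means inhibition above the average of every tested compound plus 3 SD, cut at about 3.8% in these data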;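 further: 0% = DAX-1 cells with DMSO and 100% = no DAX-1 control cells with DMSO; active compounds raise luminescence by relieving repression of the StAR reporter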
# SF1 mutant ctr – counter-screen for DAX1 inhibitors: nonselective inhibitors with SF-1 AF2 mutant; shares compounds with DAX1 inh-1; inhibition, % at 6.8 µM; 78% of 2,400 active; HEK293 StAR-luciferase, luminescence;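 active means inhibition above the mean of all tested compounds plus 3 SD, cut at about 3% in these data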;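 further: 0% = DAX-1 transfected cells with DMSO and 100% = cells without DAX-1 with DMSO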
# LXRb hcDAF ctr – counter-screen for hcDAF-12 agonists: agonists of human LXR-beta. shares compounds with hcDAF12 agonist. HEK293 Gal4-LXR tk-luc reporter, luminescence, 24 h; normalized: DMSO 0%, positive control 100%. activation, % at 6.8 µM. 3,400 tested, under 10 active;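 active means mean percent activation of the reporter above a cutoff set as the average over tested compounds plus their standard deviation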
# hcDAF12 ag – confirmation of H. contortus DAF-12 agonists; 61% of 3,400 active; shares compounds with hcDAF12 agonist; HEK293 hcDAF-12 lit1-tk-luc reporter, luminescence; % of Δ7-dafachronic acid response; activation, % at 6.8 µM; AID 743032;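 active means mean activation across triplicate tests above the threshold derived from the earlier primary screen, cut at about 5.5% in these data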;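 further: 0% = DMSO only wells and 100% = 3 µM Δ7-dafachronic acid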
# hgDAF12 conf – confirmation of H. glycines DAF-12 agonists; activation, % at 6.8 µM; shares compounds with hgDAF-12 ag; HEK293 GAL4-hgDAF12 luciferase reporter, agonist mode; percent of butyrate response; 80% of 3,300 active;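 active means mean activation over triplicate wells above the hit cutoff derived from the earlier primary screen, cut at about 11% in these data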;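 further: 0% = DMSO low control and 100% = 2 mM sodium butyrate high control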
# LXR ag 2 – counter-screen for DAF-12 agonists: agonists of human LXR-beta | activation, % at 6.8 µM | shares compounds with hgDAF-12 ag | 3,300 tested, under 10 active | AID 743051 | HEK293 Gal4-LXR luciferase reporter, 24 h;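 active means mean activation of the triplicate above a set limit carried over from the primary screen, none filed active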
# * hit, by the source's call; . = not tested or not shown. Rows were chosen to be rich in hits. Some 4.1% of all compounds tested hit in one or more screens of this group.
SMILES,DAX1 inh-1,DAX1 inh-2,hgDAF-12 ag,hcDAF12 agonist,ssDAF12 agonist,DAX1 inh confirm,SF1 mutant ctr,LXRb hcDAF ctr,hcDAF12 ag,hgDAF12 conf,LXR ag 2
COc1ccc(-c2cc3ncc(-c4ccccc4)c(N)n3n2)cc1,6.5*,1,25*,1,-1,15*,7.0*,.,.,16*,1
O=C(O)c1ccc(N=Nc2c(O)[nH]c3ccccc23)cc1,5.9*,-2,16*,12*,2.0*,11*,5.7*,1,9.9*,17*,1
O=C(NNC(=S)Nc1ccc(F)cc1F)c1ccco1,2,0,5,-1,0,.,.,.,.,.,.
Oc1ccccc1-c1cc(-c2ccc3c(c2)OCCO3)n[nH]1,5.9*,1,13*,8.9*,1.0*,6.0*,2,2,12*,24*,1
N#Cc1cnc2cc(-c3ccccc3)nn2c1N,0,.,4,3,-1,.,.,.,.,.,.
COc1ccc(C2=NN3C(C2)c2ccccc2OC32C(=O)N(C)c3ccccc32)cc1 (stereo unspecified),6.6*,3,17*,12*,2.4*,4.0*,4.8*,0,2,22*,1
CN1C(=O)C(c2cn(C)c3ccccc23)(c2cn(C)c3ccccc23)c2ccccc21,-1,.,4,-2,0,.,.,.,.,.,.
CN(C)/C=N/c1sc2c(c1C#N)CCCC2,1,1,8,1,-1,.,.,.,.,.,.
O=c1cc(-c2cccc(Cl)c2)oc2cccc(O)c12,1,0,3,3,0,.,.,.,.,.,.
CCOC(=O)c1c(N)sc(C(=O)Nc2ccccc2F)c1C,9.3*,4.4*,19*,6.7*,1,14*,7.1*,2,8.5*,19*,1
COc1ccc(-c2cc3nc(C)cc(-c4ccc(OC)cc4)n3n2)cc1,0,2,2,1,0,.,.,.,.,.,.
CC1CCN(C(=O)C2CCC(CNc3c(N4CCCCC4)c(=O)c3=O)CC2)CC1 (stereo unspecified),0,1,-4,3,-1,.,.,.,.,.,.
CC1CCC(NC(=O)c2cccn2C)CC1 (stereo unspecified),10.0*,3,15*,4,0,14*,7.4*,.,.,14*,1
c1ccc(Cc2c(C3CCCCC3)nc3c4ccccc4ccn23)cc1,6.1*,.,18*,11*,2.1*,6.1*,4.0*,1,8.0*,20*,1
O=C(/C=C/Nc1ccc(F)cc1F)c1ccco1,7.5*,-1,25*,15*,2.1*,7.2*,2,2,20*,14*,1
Nc1ccc2c(c1)C(=O)c1ccccc1C2=O,10*,2,17*,7.3*,1,7.2*,5.0*,0,2,18*,1

# Screens (PubChem BioAssay)
